{"source": "PubChem BioAssay AID1846", "about": "(The Scripps Research Institute Molecular Screening Center, 2009)", "note": "Several values for one entry are separate records, joined by “and”; a condition that tells them apart may be missing. Equal entries are not always repeated. The whole screen tested about 2,300 compounds, of which about 1,500 (65%) were called active. No stated cut-off is given here; in the data, active means inhibition above about 18%; inactive means the rest. The set was probably picked from earlier hits. Not all results are given here. Where a structure was tested more than once in an assay, its records may differ in their call.", "data": [{"target": "Heat shock protein HSP 90-alpha (Homo sapiens) (UniProt P07900)", "experiment": "HSP90 inhibitors, confirmation, cell lysate, luminescence (AID 1846);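 further: 0% = vehicle wells and 100% = reference inhibitor wells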", "conditions": "rabbit reticulocyte lysate, luciferase refolding luminescence, 3 h; at 5.9 µM; stronger effect = higher value", "values": [{"compound": "COc1ccc(Nc2ncnc3ccc(Br)cc23)c(OC)c1", "inhibition": "54.7% (active)"}, {"compound": "Cc1ccc(C(=O)O/N=C(\\N)c2ccccn2)cc1Cl", "inhibition": "29.5% (active)"}, {"compound": "CCCCOCCCNC(=O)c1ccccc1OCC", "inhibition": "-3.83% (inactive)"}, {"compound": "Cc1cccc(NC(=O)/C=C/c2ccc3c(c2)OCO3)n1", "inhibition": "40.6% (active)"}, {"compound": "COCc1cc(=O)[nH]c2cc(NC(=O)C(F)(F)F)c(C)cc12", "inhibition": "-8.2% (inactive)"}, {"compound": "Clc1ccc2nc(CSc3ccccc3)cn2c1", "inhibition": "57% (active)"}, {"compound": "COc1cccc(/C=C/c2ccc3ccccc3n2)c1OC(C)=O", "inhibition": "72.3% (active)"}, {"compound": "CC(C)(C)OC(=O)c1c(N)n(CCCN2CCCC2=O)c2nc3ccccc3nc12", "inhibition": "-5.73% (inactive)"}, {"compound": "O=C(Nc1ccccc1C(=O)O)c1ccc(N2C(=O)C3CC=CCC3C2=O)cc1", "note": "(stereo not given)", "inhibition": "25.4% (active)"}, {"compound": "COc1cc(NS(=O)(=O)c2ccc3ccccc3c2)c2ncccc2c1", "inhibition": "10.9% (inactive)"}, {"compound": "CCOC(=O)N1CCN(Cc2nc3c(c(=O)n(C)c(=O)n3C)n2Cc2ccccc2)CC1", "inhibition": "-3.3% (inactive)"}, {"compound": "CCOc1c(Br)cc(/C=C2\\C(=O)N(CCC#N)N=C2C)cc1OC", "inhibition": "-11.9% (inactive)"}, {"compound": "O=c1oc(/C=C/c2ccccc2)nc2ccccc12", "inhibition": "33% (active)"}, {"compound": "Cc1ccc(-n2c(SCC(=O)Nc3ncc(Cl)cc3Cl)nc3ccccc32)cc1", "inhibition": "14% (inactive)"}, {"compound": "COc1ccc(/C=C/c2noc(-c3ccccc3OC(C)=O)n2)cc1", "inhibition": "45.2% (active)"}, {"compound": "CN(c1ccc2nc3ccccc3c(=O)n2n1)C1CCCCC1", "inhibition": "90.9% (active)"}, {"compound": "Cc1cccc(CCNC(=O)Cn2ncc3c([nH]c4ccc(C)cc43)c2=O)c1", "inhibition": "5.53% (inactive)"}, {"compound": "COc1cccc2c(C)c(C(=O)O)[nH]c12", "inhibition": "56.9% (active)"}, {"compound": "COc1ccc(Cl)cc1NC(=O)Cn1nc(-c2ccc(C)cc2)n(C)c1=S", "inhibition": "-3.4% (inactive)"}, {"compound": "Cc1ccc2nc(-c3ccc(Br)cc3)cn2c1", "inhibition": "82% (active)"}, {"compound": "Cc1nnc(SCC(=O)N2c3ccccc3C(C)(c3ccc(Cl)cc3)CC2(C)C)s1", "note": "(stereo not given)", "inhibition": "8.97% (inactive)"}, {"compound": "Cc1cnc(NC(=O)c2ccccn2)s1", "inhibition": "39.7% (active)"}, {"compound": "Cc1nc(NC(=O)c2cccc(Cl)c2)sc1-c1csc(Nc2cccc(Cl)c2)n1", "inhibition": "23.7% (active)"}, {"compound": "Cc1ccc(Nc2nc(-c3sc(NC(=O)c4ccccc4)nc3C)cs2)cc1", "inhibition": "15.7% (inactive)"}, {"compound": "Clc1cccc(N=C2NN=C(c3ccc4c(c3)OCCO4)CS2)c1", "inhibition": "41.5% (active)"}, {"compound": "CCN(CC)CCn1c(N)c(S(=O)(=O)c2ccccc2)c2nc3ccccc3nc21", "inhibition": "-3.4% (inactive)"}, {"compound": "Cc1ccc2nc(/C(C#N)=C\\c3ccc(OC(=O)c4cccs4)cc3)[nH]c2c1", "inhibition": "-11% (inactive)"}, {"compound": "O=C(O)c1ccc(N=NN2CCOCC2)cc1", "inhibition": "-8.5% (inactive)"}, {"compound": "CCOC(=O)c1nc(C)n(-c2ccc(Cl)cc2Cl)n1", "inhibition": "0.2% (inactive)"}, {"compound": "Cc1cccc(C(=O)OC(C)CN2CCN(C)CC2)c1", "note": "(stereo not given)", "inhibition": "19.1% (active)"}, {"compound": "COC(=O)C1[C@H]2SC(C)(C)C(C(=O)OC)N2C(=O)N1Cc1nc2ccccc2s1", "note": "(stereo not given in full)", "inhibition": "-5.33% (inactive)"}, {"compound": "CCCCCc1ccc(-c2ccc(C(=O)O)cc2)nc1", "inhibition": "72.4% (active)"}, {"compound": "O=C1CCC([N+](=O)[O-])C(c2ccccc2Br)N1", "note": "(stereo not given)", "inhibition": "-5.63% (inactive)"}, {"compound": "CCOC(=O)C1=C(c2ccc(OC)cc2)C(=O)c2ccccc2C1=O", "inhibition": "95.3% (active)"}, {"compound": "Cc1ccsc1C(=O)OCC(=O)c1cc(C)n(CC2CCCO2)c1C", "note": "(stereo not given)", "inhibition": "89.3% (active)"}, {"compound": "COC(=O)c1sc(NC(=O)c2csc3c2CCCC3)nc1C", "inhibition": "12.5% (inactive)"}, {"compound": "CCc1ccc(Nc2ncc3c(n2)CC(c2ccco2)CC3=O)cc1", "note": "(stereo not given)", "inhibition": "-4.8% (inactive)"}, {"compound": "Cc1nc2cc(NC(=O)Nc3cccc(F)c3)ccc2n1C", "inhibition": "40.5% (active)"}, {"compound": "CCN(CCCNC(=O)c1ccc2c(c1)NC(=O)CN2C)c1cccc(C)c1", "inhibition": "14.4% (inactive)"}, {"compound": "O=C(Nc1ccc2c(c1)OCCO2)C1CCCN(c2ncccn2)C1", "note": "(stereo not given)", "inhibition": "34.1% (active)"}, {"compound": "CC(C)Nc1ccc(-n2nc3ccccc3[n+]2[O-])cc1", "inhibition": "51.6% (active)"}, {"compound": "CCc1nc(SCC(=O)Nc2ccccc2OC)n[nH]1", "inhibition": "1.4% (inactive)"}, {"compound": "c1ccc(-c2noc(-c3cccs3)n2)nc1", "inhibition": "43.7% (active)"}, {"compound": "Cc1ccc(C(=O)CSc2ccccc2C(=O)O)cc1", "inhibition": "42.3% (active)"}, {"compound": "CN(CCO)c1ccc(/C=N/Nc2nncc3ccccc23)cc1", "inhibition": "91.8% (active)"}, {"compound": "CCCCNC(=O)Nc1c(C)cc(SC#N)cc1C", "inhibition": "4.17% (inactive)"}, {"compound": "O=C(OC1CCOC1=O)c1ccc(-c2nc3ccccc3s2)s1", "note": "(stereo not given)", "inhibition": "60.6% (active)"}, {"compound": "COc1ccc(-c2cn3ccc(C)cc3n2)cc1", "inhibition": "83.5% (active)"}, {"compound": "Oc1c(C=Nc2cccc3nsnc23)ccc2ccccc12", "inhibition": "6.47% (inactive)"}, {"compound": "CCOc1ccc(OCc2ccc(C(=O)N(C)c3ccccc3)o2)cc1", "inhibition": "28.8% (active)"}, {"compound": "CCOc1ccc(-c2nnc(-c3ccco3)o2)cc1", "inhibition": "60.3% (active)"}, {"compound": "C=CCN1CCN(C(=O)CCCc2ccccc2)CC1", "inhibition": "52.5% (active)"}, {"compound": "COc1ccc(C(=O)/C=C/Nc2ccccn2)cc1", "inhibition": "96.8% (active)"}, {"compound": "COc1ccc(-n2nnnc2-c2nc3ccccc3s2)cc1", "inhibition": "51.8% (active)"}, {"compound": "O=C(Nc1ccccc1)c1ccc2c(c1)OCCCO2", "inhibition": "49.6% (active)"}, {"compound": "O=C(Nc1cccnc1)c1noc2c1CCCCC2", "inhibition": "48% (active)"}, {"compound": "Clc1ccc(-c2cc(-c3ccccn3)on2)c(Cl)c1", "inhibition": "84.9% (active)"}, {"compound": "CC(OC(=O)c1ccc2noc(-c3ccccc3)c2c1)C(N)=O", "note": "(stereo not given)", "inhibition": "2.1% (inactive)"}, {"compound": "CCCCC(=O)Nc1nc(C)c(-c2csc(Nc3ccc(Cl)cc3)n2)s1", "inhibition": "7.3% (inactive)"}, {"compound": "CCOC(=O)CNC(=O)c1nn(-c2cccc(OC)c2)c(=O)c2ccccc12", "inhibition": "-0.53% (inactive)"}, {"compound": "O=C(Cn1c[n+](CC(=O)c2ccc([N+](=O)[O-])cc2)cn1)c1ccc([N+](=O)[O-])cc1", "inhibition": "3.57% (inactive) and 48.8% (active)"}, {"compound": "COc1ccc(CNC(=O)/C(C#N)=C/c2cccc(OC)c2OC)cc1", "inhibition": "18.9% (active)"}, {"compound": "CCOc1ccc(OCc2cccc(C(=O)N(CC)CC)c2)cc1", "inhibition": "39.7% (active)"}, {"compound": "O=C(Cc1ccccc1)N1CCN(S(=O)(=O)c2ccc([N+](=O)[O-])cc2)CC1", "inhibition": "53.5% (active)"}, {"compound": "N#C/C=C\\Oc1ccc(Cl)cc1N", "inhibition": "-1.37% (inactive)"}, {"compound": "CCOc1ccc(C2NC(=S)NC3=C2CCc2ccccc23)cc1", "note": "(stereo not given)", "inhibition": "28.4% (active)"}, {"compound": "COc1cc(CNC2CCCCC2)c(Br)cc1OC1CCCC1", "inhibition": "5.53% (inactive)"}, {"compound": "Cc1ccc(Nc2nc(-c3ccc(O)cc3O)cs2)nc1", "inhibition": "0.63% (inactive)"}, {"compound": "O=[N+]([O-])/C=C/c1ccc2c(ccn2Cc2ccccc2)c1", "inhibition": "68.7% (active)"}, {"compound": "O=C(CSC(=S)N1CCOCC1)c1ccccc1", "inhibition": "57.6% (active)"}, {"compound": "CN(C)c1ccc(-n2cccc2/C=N/n2cnnc2)cc1", "inhibition": "45.9% (active)"}, {"compound": "C/C(=N\\NC(=S)NC1CCCCC1)c1ccc(C)o1", "inhibition": "3.2% (inactive)"}, {"compound": "Cc1ccc(-c2cn3cc(C)ccc3n2)cc1", "inhibition": "90.3% (active)"}, {"compound": "Cc1nc2ccc(C(=O)O)cc2[nH]1", "inhibition": "46.4% (active)"}, {"compound": "COc1ccc(C(=O)Nc2ccccc2C(=O)N/N=C/c2ccc(O)c(OC)c2)cc1", "inhibition": "98.7% (active)"}, {"compound": "CC(C)c1nc2ccc(C(=O)O)cc2[nH]1", "inhibition": "55.6% (active)"}, {"compound": "COc1ccc(-c2nc(-c3ccccc3)no2)c(OC)c1", "inhibition": "84.8% (active)"}, {"compound": "Cc1nn(CC(=O)Nc2ccc(F)cc2)c(=O)c2ccccc12", "inhibition": "-9.73% (inactive)"}, {"compound": "COc1ccc(C(=O)Nc2ccccc2C(=O)N/N=C/c2ccccc2OC)cc1", "inhibition": "74.7% (active)"}, {"compound": "CCS(=O)(=O)c1cc([N+](=O)[O-])c(Sc2ccccc2N)s1", "inhibition": "56% (active)"}, {"compound": "c1c2c(cc3sc(N4CCCCC4)nc13)OCCO2", "inhibition": "81.9% (active)"}, {"compound": "Cc1ccc(C(=O)COC(=O)c2cccc(N3C(=O)c4c(C)nc5ccccc5c4C3=O)c2)cc1C", "inhibition": "4.83% (inactive)"}, {"compound": "COc1cc(C(=O)NN(CCC#N)C2=NS(=O)(=O)c3ccccc32)cc(OC)c1OC", "inhibition": "-4.73% (inactive)"}, {"compound": "CCOc1ccc(N/C=C/C(=O)c2ccccc2)cc1", "inhibition": "75.5% (active)"}, {"compound": "Cn1c(-c2ccco2)nc2cc3ccccc3cc21", "inhibition": "58.9% (active)"}, {"compound": "O=C(Nc1nc2ccccc2s1)c1ccc2c(c1)OCO2", "inhibition": "57.7% (active)"}, {"compound": "CCCS(=O)(=O)N1CCCC(C(=O)NCCN2CCCCC2C)C1", "note": "(stereo not given)", "inhibition": "1.9% (inactive)"}, {"compound": "O=C(CN1C(=O)c2ccccc2S1(=O)=O)N1CCc2ccccc21", "inhibition": "46.1% (active)"}, {"compound": "CCc1ccc2oc(-c3ccc(N)cc3)nc2c1", "inhibition": "53.6% (active)"}, {"compound": "Cc1sc2nc(CSCC(=O)Nc3c(Cl)cccc3Cl)[nH]c(=O)c2c1C", "inhibition": "-4.2% (inactive)"}, {"compound": "CSCCC(C(=O)NC1=NCCS1)N1C(=O)c2ccccc2C1=O", "note": "(stereo not given)", "inhibition": "-7.1% (inactive)"}, {"compound": "Cc1csc(SCC(=O)Nc2sccc2C#N)n1", "inhibition": "42.4% (active)"}, {"compound": "COc1cc(SC)ccc1C(=O)Nc1nc(C)cs1", "inhibition": "94% (active)"}, {"compound": "COc1ccc(/C=N/Nc2ccccc2C(=O)O)cc1", "inhibition": "29.5% (active)"}, {"compound": "CCCOc1ccc(C(=O)NCCc2ccccc2)cc1", "inhibition": "49.2% (active)"}, {"compound": "Nc1ccc(-c2nnc(-c3ccccc3)o2)cc1", "inhibition": "4.47% (inactive)"}, {"compound": "COC(=O)c1sc(NC(=O)c2ccc(OC)cc2OC)nc1C", "inhibition": "67.3% (active)"}, {"compound": "Cc1cc(C(=O)COC(=O)C2CC2)c(C)n1-c1ccc(F)cc1", "inhibition": "87.3% (active)"}, {"compound": "c1ccc(-c2ccc3c(c2)NC(C2Nc4cc(-c5ccccc5)ccc4O2)O3)cc1", "note": "(stereo not given)", "inhibition": "8.8% (inactive)"}, {"compound": "CC(C)CNC(=O)CC(NCC(C)C)C(=O)O", "note": "(stereo not given)", "inhibition": "-4% (inactive)"}]}]}
